From PubChem
Only some compounds are listed: those with a hit (about 2.4% of all), similar ones and a draw of the others.
M1 antag = blocks human M1 muscarinic receptor | CHO-K1 hM1, Fluo-8 calcium fluorescence, ACh EC80 antagonist | hit rate 1.3% among 360,000 | inhibition, % at 3 µM | AID 588852 | P11229;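 active = percent inhibition above its own plate's cutoff, namely the mean of that plate's compound wells plus 3 SD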;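 also: peak over basal fluorescence ratio during 140 s after agonist addition; 0% = ACh EC80 plus DMSO and 100% = DMSO alone without agonist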
Target sequence (P11229 whole entry, looked up): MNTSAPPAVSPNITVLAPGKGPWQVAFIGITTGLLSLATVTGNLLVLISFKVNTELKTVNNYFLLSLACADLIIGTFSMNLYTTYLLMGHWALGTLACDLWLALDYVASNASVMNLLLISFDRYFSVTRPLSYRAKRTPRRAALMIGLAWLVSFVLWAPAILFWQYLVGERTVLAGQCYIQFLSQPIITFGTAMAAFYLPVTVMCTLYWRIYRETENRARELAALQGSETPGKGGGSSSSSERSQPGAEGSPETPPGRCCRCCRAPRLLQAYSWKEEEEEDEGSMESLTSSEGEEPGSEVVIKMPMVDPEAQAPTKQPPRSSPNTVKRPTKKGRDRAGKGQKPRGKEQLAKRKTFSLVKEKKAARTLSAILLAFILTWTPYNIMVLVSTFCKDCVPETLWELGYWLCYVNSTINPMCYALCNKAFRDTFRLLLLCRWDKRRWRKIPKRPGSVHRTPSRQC
CHO-K1 Ca ag = M1 agonist counterscreen hit in parental CHO-K1 cells; hit rate 0.48% among 360,000; activation, % at 3 µM; Fluo-8 calcium fluorescence; scaled to maximal ATP response, vehicle zero; in the data active = activation above about 15%;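 also: untransfected CHO-K1 host cells lacking M1 receptor as counterscreen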
CHO-K1 Ca antag = counter-screen for M1 antagonists: effect in parental CHO-K1 cells; inhibition, % at 3 µM; ATP-induced calcium, Fluo-8 fluorescence; hit rate 0.6% among 360,000;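 active = inhibition above a per-plate cutoff, the plate's mean sample inhibition plus 3 SD, cut at about 24% in these data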;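 also: 0% = DMSO plus EC80 ATP and 100% = DMSO alone without ATP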
M1 PAM = positive allosteric modulators of human M1 muscarinic receptor. CHO-K1 hM1, Fluo-8 calcium fluorescence, ACh EC20; 0% = ACh EC20, 100% = maximal ACh. activation, % at 3 µM. hit rate 0.088% among 360,000. P11229; in the data active = activation above about 19%, passing the limit was not always enough
CHO-K1 Ca PAM = counter-screen for M1 PAMs: effect in parental CHO-K1 cells; ATP EC20, Fluo-8 calcium fluorescence; 0% at ATP EC20, 100% at ATP max; activation, % at 3 µM; hit rate 0.02% among 360,000; AID 602247;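 active = activation above the run cutoff, the mean activation of all test compounds plus 3 SD, cut at about 40% in these data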;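 also: peak over basal fluorescence ratio in a 140 s read after ATP addition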
CHRM1 agonist = activates human CHRM1 receptor; hit rate 0.33% among 360,000; P11229; CHO-K1 hM1, Fluo-8 calcium fluorescence, agonist mode; 0% DMSO, 100% acetylcholine EC100; activation, % at 3 µM;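 active = activation above the run's mean compound activation plus 3 SD, cut at about 16% in these data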;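 also: peak over basal fluorescence ratio within a 140 s kinetic read after compound addition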
Starred values were filed as active, the others as inactive.

SMILES	M1 antag	CHO-K1 Ca ag	CHO-K1 Ca antag	M1 PAM	CHO-K1 Ca PAM	CHRM1 agonist
CC(CCc1ccc(O)cc1)N(C)CCc1ccccc1 (stereo not given)	56*	1	-28	-30	1	-14
CCc1nonc1NC(=O)c1oc2ccc(C)cc2c1C	45*	0	1	-9	-6	-5
CC(=O)Nc1c2c(nn1-c1cccc(Cl)c1)CS(=O)(=O)C2	-14	3	-9	13	18	1
CC(=O)Nc1ccc(NC(=O)C(C)OC(=O)CC2CCCC2)cc1 (stereo not given)	-11	0	3	15	-1	1
Cc1ccccc1OCC(=O)N/N=C1\SCC(=O)N1Cc1ccccc1	-10	0	-9	6	18	-6
Cc1cc2cc(CNC(=O)c3ccc(S(=O)(=O)N4CCCC4)cc3)ccc2n1C	73*	2	7	-28	21	-11
O=C(OCC(=O)N(C1CCCCC1)C1CCCCC1)c1ccc(Cl)nc1	-22	0	-10	24*	17	0
CN(C)CCCOC(=O)N1c2ccccc2C=Cc2ccccc21	95*	4	-14	-29	19	-10
Cc1cc(C)cc(NC(=S)N2C3CCCC2CC(NC(=O)C2CC2)C3)c1 (stereo not given)	27*	0	-6	-22	-12	-11
COc1ccccc1NC(=O)CSc1nnc2ccccn12	-12	0	-13	25*	11	6
O=C(Cc1cnc2ncnn2c1)N1CCc2c([nH]c3ccccc23)C1c1ccccn1 (stereo not given)	5	0	-6	7	10	-6
CC1=C(C(=O)N(C(C)C)C(C)C)CC(CC(=O)NC2CC2)C(=O)N1Cc1ccc(F)cc1 (stereo not given)	-28	0	-15	2	10	-2
Cc1nccn1CCc1n[nH]c(=S)n1Cc1ccccc1	60*	1	-4	-21	14	-5
COC(=O)C1=C(C)N(Cc2ccccc2)C(=NCc2ccccc2)N[C@H]1c1ccccc1	16	16*	9	0	6	-6
Cc1cc(C)c[n+](CC(=O)c2cc3ccccc3oc2=O)c1	93*	0	2	-22	-4	-7
C=CCn1c(SCC#N)nc2sc(CC)cc2c1=O	34*	1	-19	-20	-7	-6
CC(C)[N+](C)(CCOC(=O)C1c2ccccc2Oc2ccccc21)C(C)C	97*	0	12	-24	0	-6
CCNC(=O)COC(=O)c1cc(-c2ccc(OC)cc2)nc2ccccc12	14*	0	24	-9	-16	-3
NC1=NC[C@@H](CC2CCCCC2)N1CCc1cc(C(F)(F)F)cc(C(F)(F)F)c1	35*	0	-5	-17	7	1
C[C@@H]1CN([C@H](C)CO)C(=O)c2cc(C#CC3CCCCC3)cnc2O[C@H]1CN(C)Cc1cccnc1	34*	0	12	-28	0	-11
CCOC(=O)c1[nH]c(C)c(/C(O)=C2\C(=O)C(=O)N(CCCN3CCOCC3)C2c2cccnc2)c1C (stereo not given)	0	19*	0	8	11	-5
N#CCCn1cc(C=O)c(-c2cccs2)n1	-8	1	-7	2	-1	-3
COc1ccc([N+](=O)[O-])cc1NC(=O)COC(=O)c1ccc(O)cc1	-29	2	-14	6	10	-2
CCn1cc(CN2CCC(n3nccc3NC(=O)CCOc3ccccc3)CC2)c(C)n1	-10	0	-1	12	-6	-5
CCOC(=O)c1ccc(N2C(=O)CC(N3CCCC(C)C3)C2=O)cc1 (stereo not given)	-8	1	-28	2	9	-3
SMILES	M1 antag	CHO-K1 Ca ag	CHO-K1 Ca antag	M1 PAM	CHO-K1 Ca PAM	CHRM1 agonist
CN(C)Cc1ccc(CNC(=O)COc2ccc3ccccc3c2)cc1	23	6	-17	-10	6	-10
COc1cccc(CN2CCN(C(=O)c3cccc(OC)c3)CC2)c1	-14	1	-5	13	8	-6
N#C/C(=C/c1ccc(N2CCOCC2)o1)c1nc2ccccc2[nH]1	31	19*	15	-17	-10	25*
COc1ccc2cc(C(N)=O)c(=Nc3ccccc3)oc2c1	-7	0	-3	12	21	-7
CCc1ccc(NC(=O)CSc2nc3ccccc3c(=O)n2CCCC(=O)N2CCCC2)cc1	-6	0	25*	10	-4	1
CC1(NC(=S)Nc2ccc(NC(=S)NC3(C)CCS(=O)(=O)C3)cc2)CCS(=O)(=O)C1 (stereo not given)	-7	1	-2	6	14	17*
CCOC(=O)C1CCCN(Cc2nc3ccc([N+](=O)[O-])cc3c(=O)n2-c2ccc(OC)cc2OC)C1 (stereo not given)	51*	2	-10	-26	12	54*
CCCCn1cc(C(=O)c2cc(Br)ccc2O)cc(C#N)c1=O	25	8	24*	-10	2	3
COc1ccc(/C=N/NC(=S)NC2CCS(=O)(=O)C2)cc1 (stereo not given)	-4	1	-6	2	5	-5
CC(=O)c1ccc(N(C(=O)CS(=O)CC(=O)Nc2ccc(F)cc2)C(C(=O)NC2CCCCC2)c2cccs2)cc1 (stereo not given)	-2	-1	25*	-1	-11	-5
O=C(CCC(=O)N1CCOc2ccc(Cl)cc21)N1CCN(c2ccccn2)CC1	-4	1	4	9	0	-7
COc1ccc(CNC(=O)COC(=O)c2cccs2)cc1	-14	1	14	21	5	0
Cc1ccc(NC(=O)c2cc(-c3cc(C)c(C)cc3O)n[nH]2)cc1C	-24	-1	10	28*	-1	6
Cn1c(=O)c(NCCc2ccccc2)c2c3c(cccc31)C(=O)c1ccccc1-2	80*	124*	70*	-20	-7	166*
C=CCN1C(=O)NC(c2ccc(OC)cc2)(C(F)(F)F)S/C1=C(\C#N)c1nnc(N2CCOCC2)n1-c1ccccc1 (stereo not given)	-8	3	-10	5	25	19*
CCOC(=O)C1(C)CCCN(C(=O)CCc2ccccc2)C1 (stereo not given)	-14	0	2	6	15	-3
COc1ccc(/C=N/n2c(-c3n[nH]c4c3CCC4)n[nH]c2=S)cc1	1	3	-4	-10	13	-6
COc1cccc(OCC(=O)O)c1	-2	1	-10	5	-1	-5
COc1ccc2c(c1)OC[C@H]1[C@H]2N2C(=O)c3cc(OC)ccc3NC(=O)[C@@]2(C)[C@H]1c1ccccc1	27*	0	-9	-21	6	-7
CCCNc1c(NS(=O)(=O)c2ccc(Cl)s2)c(=O)oc2ccccc12	2	0	29*	-1	-12	-2
Cc1ccc(C)c(NC(=O)C(NCC(C)(C)N2CCOCC2)c2ccccc2)c1 (stereo not given)	92*	1	-10	-27	17	-8
